Compound activity (PubChem)
E coli growth-1: E. coli growth inhibition; actives 0.21% (n = 330,000); AID 1053175; Escherichia coli growth, OD600, 23 h; hits give low values; OD600 absorbance (test concentration not listed);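 active = OD600 absorbance below the run mean of sample wells minus 3.6 SD, in any replicate, cut at about 0.56 in these data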
phage Ecoli inh: E. coli growth loss with phage present | growth absorbance | inhibition, % at 11.9 µM | actives 0.26% (n = 360,000); in the data active = inhibition above about 11%
AddAB inh: less growth of phage-infected E. coli with AddAB; AID 435030; E. coli expressing H. pylori AddAB, absorbance growth; inhibition, % at 11.9 µM; actives 0.29% (n = 330,000); in the data active = inhibition above about 12%;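 note: 0% = vehicle wells of infected cells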
E coli growth-2: bacterial growth inhibition, counter-screen for AddAB inhibitors; inhibition, % at 11.9 µM; AID 449728; E. coli V3065 growth, OD600 absorbance, 18 h; actives 0.27% (n = 330,000);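 active = inhibition above the campaign's mean inhibition across all tested compounds plus 3 SD, cut at about 9.9% in these data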;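 note: uninfected addAB+ strain grown without phage in ampicillin broth; 0% = DMSO wells and 100% = ciprofloxacin 0.95 µg/ml wells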
Tat transport: E. coli Tat transport inhibition | E. coli MC4100 TorA-mCherry Tat export, fluorescence | inhibition, % at 10 µM | actives 0.036% (n = 340,000) | AID 488895;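 active = mean replicate inhibition at least 50% and at least half of replicates individually reaching 50%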;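 note: exported cargo escapes ClpAP degradation while cytoplasmic cargo is degraded and loses fluorescence; 0% = median of neutral control wells and 100% = median of NaSCN control wells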
RecBCD conf: confirmation: growth loss of phage-infected RecBCD+ E. coli (RecBCD inhibitor screen) | E. coli V66 + T4 2- phage, growth OD | shares compounds with phage Ecoli inh | inhibition, % at 11.9 µM | actives 45% (n = 890);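 active = mean inhibition over triplicates exceeding the hit threshold derived in the original primary screen, cut at about 11% in these data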
Ecoli viability: counter-screen for RecBCD inhibitors: inhibitors of bacterial viability | shares compounds with phage Ecoli inh | E. coli viability, absorbance (OD) growth | inhibition, % at 11.9 µM | actives 29% (n = 890) | AID 651983; in the data active = inhibition above about 20%;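 note: E. coli strain V66 grown with compound alone and no phage infection; 0% = bacteria with DMSO vehicle only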
AddAB phage OD: growth loss of phage-infected AddAB E. coli, RecBCD counter-screen. AID 651984. E. coli expressing H. pylori AddAB + T4 phage, OD growth; gene 2 mutant T4, recBCD-deleted host. inhibition, % at 11.9 µM. shares compounds with phage Ecoli inh. actives 45% (n = 890);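 active = mean inhibition above the solvent-only control wells' mean plus 3 SD, cut at about 22% in these data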;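 note: higher means less bacterial growth from phage killing when AddAB is blocked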
Starred values were filed as active, the others as inactive; . = no result given; ! = not confirmed by another sample. Only some compounds are listed: those with a hit (about 0.5% of all), similar ones and a draw of the others.

SMILES | E coli growth-1 | phage Ecoli inh | AddAB inh | E coli growth-2 | Tat transport | RecBCD conf | Ecoli viability | AddAB phage OD
Oc1ccc(N=Nc2ccc3c(c2)OCCO3)c2cccnc12 | 0.73 | 15* | 8 | 6 | 2 | 7 | 9 | 8
CC(C)(C)C(=O)ON=C(N)c1ccc([N+](=O)[O-])s1 | 0.6 | . | . | . | . | . | . | .
COc1ccc(C=Nn2cncn2)cc1Cn1nc(C)c([N+](=O)[O-])c1C | 0.68 | . | . | . | . | . | . | .
CO/N=C(\C(=O)N[C@@H]1C(=O)N2C(C(=O)O)=C(COC(N)=O)CS[C@H]12)c1ccco1 | . | 63* | -3 | 0 | 1 | 93* | 98* | 81*
COc1cc(/C=N/NC(=O)c2ccncc2)ccc1O | . | 100*! | -2 | -3 | -9 | -2 | -1 | -1
Cc1ccc2ccc(C(Nc3ccccc3)c3ccccc3)c(O)c2n1 (configuration not stated) | . | 12* | . | . | . | 3 | 5 | 12
Nc1nc(=S)c2ncn(C3OC(CO)CC3O)c2[nH]1 (configuration not stated) | . | 12* | . | . | -3 | 12* | 11 | 38*
CC(C)Oc1ccc(C(=O)C(=Cc2cccs2)c2nc3ccccc3o2)cc1 | 0.76 | . | . | . | . | . | . | .
CCOc1ccc(C(=O)NN=C(c2ccccc2)c2ccccn2)cc1 | 0.73 | . | . | . | . | . | . | .
Cc1ccc(NC(=O)NNC(=O)c2cc3ccccc3cc2O)c(C)c1 | 0.7 | 12* | 11 | 10* | 2 | 7 | 8 | 7
Oc1c(C(c2cccs2)N2CCN(c3ccccc3)CC2)ccc2cccnc12 (configuration not stated) | . | . | 12 | 9 | . | . | . | .
COc1ccc(C(=O)Nc2ccc(S(=O)(=O)N3CCOCC3)cc2)cc1 | 0.65 | 12* | 3 | 1 | . | 0 | 0 | -2
CCn1cc(C(=O)OC)c(=O)c2ccc(C)nc21 | 0.7 | 4 | 2 | 3 | 3 | . | . | .
O=C(CSc1nc2ccc(Cl)cc2[nH]1)Nc1ccc2c(c1)CCC2 | . | 4 | 4 | 0 | 2 | . | . | .
O=C(Nc1cc([N+](=O)[O-])c2[nH]c(=O)c3ccccc3c2c1)C(F)(F)F | . | 14* | . | . | 6 | 12* | 15 | 96*
O=C(COC(=O)Cc1c[nH]c2ccccc12)Nc1c(Cl)cccc1C(F)(F)F | 0.67 | 0 | 3 | -3 | 5 | . | . | .
COc1ccc(NC(=O)Nc2cccc3c2OC(CN(C)CC2CCCCC2)C(C)CN(C(C)CO)C3=O)cc1 (configuration not stated) | 0.67 | . | . | . | . | . | . | .
Cc1ccc(/C=C/C(=O)c2ccccc(=O)c2O)c(C)c1 | 0.67 | 13* | 7 | 2 | 1 | 4 | 6 | 1
O=C(NCc1ccccc1)C(c1ccccc1)N(C(=O)c1csnn1)C1CC1 (configuration not stated) | 0.71 | 3 | 3 | 1 | -2 | . | . | .
OCC1OC(n2cnc3c(=S)nc[nH]c32)CC1O (configuration not stated) | 0.71 | 18* | . | . | 6 | 1 | -2 | -2
O=C(C(=O)c1cc(Br)ccc1O)c1cc(Br)ccc1O | 0.17* | 13* | . | . | -9 | 13* | 17 | 16
CCC(C)(C(=O)NC1CCCCC1)N(Cc1cccs1)C(=O)c1ccc(=O)[nH]c1 (configuration not stated) | 0.65 | 12* | 5 | 3 | -4 | -5 | -4 | 2
Cc1ccc(NCC(=O)N/N=C\c2ccc([N+](=O)[O-])o2)cc1 | . | 7 | 8 | 4 | -6 | . | . | .
CC1Cc2ccccc2N1C(=O)CCn1c(=O)oc2ccccc21 (configuration not stated) | 0.66 | 99* | -1 | 0 | 10 | -7 | -7 | -2
O=[N+]([O-])c1ccc(C=NN2CCNC2=S)o1 | . | 101* | . | . | . | 101* | 102* | 101*
SMILES | E coli growth-1 | phage Ecoli inh | AddAB inh | E coli growth-2 | Tat transport | RecBCD conf | Ecoli viability | AddAB phage OD
CC(=NNC(=O)c1ccccc1O)C1C(=O)c2ccccc2C1=O | 0.67 | . | . | . | . | . | . | .
O=Nc1c(-c2cccc([N+](=O)[O-])c2)nc2ncccn12 | . | 16* | 5 | 2 | . | 72* | 77* | 100*
CN(CC(c1ccccc1)N(CC(Cc1ccccc1)N(CCc1ccccc1)N=O)N=O)N=O (configuration not stated) | 0.73 | . | . | . | . | . | . | .
CC(=NNc1nncc2ccccc12)c1ccc(C(C)(C)C)cc1 | 0.67 | . | . | . | . | . | . | .
c1ccc(CSc2ccc(-c3ccccn3)nn2)cc1 | 0.68 | 11* | 6 | 8 | -5 | 5 | 7 | 12
O=c1c(O)c(-c2ccccc2)oc2ccccc12 | . | 10 | . | . | 0 | . | . | .
CCn1cc(C(=O)NCc2ccccc2)c(=O)c2cc(F)c(N3CCN(C(=O)c4ccco4)CC3)cc21 | 0.56 | 1 | 8 | 6 | 0 | . | . | .
O=[N+]([O-])c1ccc(N/N=C/c2ccc(O)c(O)c2O)c(S(=O)(=O)N2CCOCC2)c1 | . | 11* | . | . | 5 | 9 | 10 | 11
CCCNC(=O)c1nc(C)c(C)nc1C(=O)Nc1cccc(Cl)c1 | 0.65 | 67* | -1 | -2 | -1 | -2 | -2 | -4
